Several values for one entry are separate records, joined by “and”; a condition that tells them apart may be missing. Equal entries are not always repeated. Results filed as inconclusive are left out. Activity calls are given as the source filed them. Unless noted, calls follow the shape of the dose curve; as a rule, active = well fitted curve in the direction sought with a large enough effect; inconclusive = small, poorly fitted or top-dose-only effect, or another doubt; inactive = no such curve, though single readings can be large; an effect the other way counts as inactive or inconclusive.
How the values were obtained:
[1] = Cell Viability - MRC5 (AID 434; calls by dose curve;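 also: potency is read from the fitted curve at half-maximal effect; cells exposed to compound for 40 hours at 37 °C; potency reflects cytotoxicity seen as loss of intracellular ATP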); conditions: MRC5 lung fibroblast viability, qHTS
How it was run: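 qHTS cytotoxicity in human lung fibroblast MRC5 cells; 40 hr treatment, 37 °C; cellular ATP by luciferase luminescence; DMSO = 0%, 100 uM tamoxifen = 100% inhibition; Hill-fit AC50.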

[2] = Cellular Toxicity (caspase-3) HepG2 (AID 654); conditions: HepG2 caspase-3 activation, luminescence; series mostly up to 92.2 µM;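 also: cells exposed to compound for 16 hours before reading; 0% = DMSO alone and 100% = caspase signal from 100 µM tamoxifen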
How it was run: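 HepG2 cells (1500/well) were treated 16 h at 37 °C in complete medium, then caspase 3/7 activity was read by Caspase-Glo luminescence. Data were normalized to DMSO and 100 uM tamoxifen; AC50 came from Hill-equation fits of qHTS concentration-response.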

[3] = Cellular Toxicity (caspase-3) HUV-EC-C (AID 656); conditions: HUV-EC-C cells, caspase-3 activation (apoptosis); series mostly up to 92.2 µM
How it was run: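 Concentration-dependent caspase 3/7 induction was assessed in HUV-EC-C cells exposed for 16 hours. Data scaled between DMSO and tamoxifen (100 uM) controls.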

[4] = Cellular Toxicity (caspase-3) SHSY5Y (AID 657); conditions: SH-SY5Y caspase-3 activation; series mostly up to 91.7 µM
How it was run: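 Readout: caspase-cleaved peptide-aminoluciferin substrate driving luciferase light in SH-SY5Y neuroblastoma cells after 16 h treatment. Response normalized to DMSO and 10 uM staurosporine controls.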

[5] = Cellular Toxicity (caspase-3) BJ (AID 658); conditions: BJ fibroblasts, luminescence; Potency: caspase-3 activation; series mostly up to 91.7 µM
How it was run: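 Readout: Caspase-Glo 3/7 luminescence increase in BJ cells after 16 hr treatment at 37 °C. Staurosporine and tamoxifen served as positive controls; AC50 values came from Hill modelling of data normalized to DMSO and 10 uM staurosporine.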

[6] = Cellular Toxicity (caspase-3) MRC-5 (AID 659); conditions: MRC-5 cells, luminescence, normalized: DMSO 0%, 10 µM staurosporine 100%; series mostly up to 91.7 µM
How it was run: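 Concentration-dependent caspase 3/7 activation is measured in human normal lung fibroblasts (MRC-5) following 16-hour treatment. AC50 values come from standard Hill-equation modeling of luminescence normalized to DMSO and 10 uM staurosporine.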

[7] = Cellular Toxicity (caspase-3) Mesangial (AID 660); conditions: mesangial cells, normalized: DMSO 0%, 100 µM tamoxifen 100%; series mostly up to 91.7 µM;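 also: cells exposed to compound for 16 h before the caspase read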
How it was run: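 Human renal glomerular mesangial cells, 1000/well, 5 h at 37 C before 16 h compound treatment. Caspase-Glo 3/7 luminescence after 20 min; normalized to DMSO and 100 uM tamoxifen, AC50 from Hill fit.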

[8] = Cellular Toxicity (caspase-3) SK-N-SH (AID 661); conditions: SK-N-SH caspase-3 activation, qHTS, DMSO as zero, staurosporine as full; series mostly up to 91.7 µM
How it was run: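 Human SK-N-SH neuroblastoma cells, 1500/well, were exposed to compounds for 16 hours at 37 °C. Caspase-Glo 3/7 luminescence was normalized to DMSO (basal) and 10 uM staurosporine (100%), and AC50 came from a Hill fit.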

[9] = Cellular Toxicity (caspase-3) H-4-II-E (AID 663); conditions: H-4-II-E rat hepatoma; Potency: caspase-3 activation; series mostly up to 92.2 µM;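 also: cells exposed to compound for 16 hr before readout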
How it was run: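 Apoptosis induction is scored as increased luminescence from caspase 3/7 substrate cleavage in rat hepatoma H-4-II-E cells exposed to compound for 16 hr. Activity is scaled between DMSO and 100 uM tamoxifen.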

[10] = Cellular Toxicity (caspase-3) Hek293 (AID 664); conditions: HEK293 caspase-3 activation, DMSO = 0%, 100 µM tamoxifen = 100%; at 92.2 µM (top of the series);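 also: cells exposed to compound for 16 h at 37 °C before readout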
How it was run: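 HEK293 cells in complete medium treated 16 h at 37 °C, then Caspase-Glo 3/7 luminescence read after 20 min at room temperature. Normalized to DMSO and 100 uM tamoxifen; AC50 from Hill fit of concentration-response.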

[11] = Cellular Toxicity (caspase-3) N2a (AID 665); conditions: N2a cells, luminescence, normalized: DMSO 0%, 10 µM staurosporine 100%; series mostly up to 92.2 µM;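 also: compound exposure lasted 16 h at 37 °C before readout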
How it was run: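 Mouse N2a neuroblastoma cells, 1500 per well, treated 16 h at 37 °C in complete medium; caspase-3/7 activity by Caspase-Glo luminescence after 1 h. Normalized to DMSO and 10 uM staurosporine; AC50 from Hill fits.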

[12] = Cellular Toxicity (caspase-3) Renal Proximal Tubule (AID 667); conditions: renal proximal tubule cells, primary cells freshly taken from rat; Potency: caspase-3 activation; series mostly up to 91.7 µM;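 also: cells exposed to compound for 16 hours at 37 °C before detection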
How it was run: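 Caspase-Glo 3/7 read-out, rat primary kidney proximal tubule cells. Compound exposure 16 h, 37 °C; detection after 1 h at RT. Activity scaled to DMSO and 10 uM staurosporine.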

[13] = MultiTox-Fluor Cytotoxicity Assay - LYMP1-001 - Dead Cells (AID 946); conditions: LYMP1-001 lymphoblastoid cells, dead-cell protease fluorescence; series mostly up to 92.2 µM
How it was run: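 Cytotoxicity as increased dead-cell protease fluorescence (bis-AAF-R110, 485/520 nm), read 60 min after MultiTox-Fluor reagent. Human lymphoblastoid line exposed 16 h; Hill-fitted AC50, with DMSO as 0% and 15 uM tetraoctylammonium bromide as 100%.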

[14] = MultiTox-Fluor Cytotoxicity Assay - LYMP1-003 - Live Cells (AID 962); conditions: LYMP1-003 lymphoblastoid cells, MultiTox-Fluor live-cell protease fluorescence; series mostly up to 92.2 µM;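 also: 0% = DMSO only and full loss = 92 µM tetraoctylammonium bromide; cytotoxic hits lower the live-cell protease signal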
How it was run: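 LYMP1-003 lymphoblastoid cells, 2500/well in complete medium, treated 16 h at 37 C; live-cell protease cleavage of GF-AFC read by fluorescence (Ex/Em 405/510) after 60 min reagent; AC50 from Hill fits of concentration-response.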

[15] = Cell Viability - LYMP1-003 - Assay at 24 hr (AID 963); conditions: LYMP1-003 lymphoblastoid cell viability; series mostly up to 92.2 µM;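 also: plate controls were DMSO only for no effect and tetraoctylammonium bromide positive control for full effect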
How it was run: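 Human lymphoblastoid LYMP1-003 cells, 2500/well, treated 24 h at 37 C in complete medium. Viability read as intracellular ATP by CellTiter-Glo luminescence after 30 min at room temperature; AC50 from Hill-equation fits of qHTS concentration-response.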

[16] = qHTS Assay for Identification of Small Molecule Inducers of Hypoxia Response (AID 2120; active = well fitted curve in the direction sought with a large enough effect in the signal ratio, with a control signal flat, not every such curve was filed as active; the % refers to the signal ratio; also: 0% is about no effect); conditions: hypoxia response reporter cells, beta-lactamase ratio readout; series mostly up to 104 µM
How it was run: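 HRE-bla ME-180 cells in Opti-MEM with 0.5% dialyzed FBS, pre-plated 4-5 h, then compound titration for 17 h at 37 degrees Celsius. CCF4 loaded 2.5 h at room temperature; 460/530 nm ratio gave %Activity and AC50 for induction.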

[17] = target: Peroxisome proliferator-activated receptor alpha (Homo sapiens) (UniProt Q07869); assay: qHTS assay for small molecule agonists of the peroxisome proliferator-activated receptor alpha (PPARalpha) signaling pathway (AID 651778); conditions: PathHunter PPARalpha complementation, chemiluminescence, 6 h; max response: active compounds read high; also: % of control where 0% means no effect
How it was run: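 Chemiluminescence from complemented enzyme reported PPARalpha activation in cells after 6 hr of compound treatment at 37 C. The detection reagent was incubated for 60 min at room temperature, and compounds were scored as agonists.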

[18] = qHTS assay for small molecule agonists of the antioxidant response element (ARE) signaling pathway measured by Nrf2-dependant transcriptional activity - cell viability counter screen (AID 720653; active = well fitted curve in the direction sought with a large enough effect in the repeat runs; an effect the other way counts as inactive or inconclusive; also: % is scaled to controls: 0 for no effect and ±100 for the full control effect); conditions: ARE-bla HepG2 viability, CellTiter-Glo ATP luminescence, 16 h; max response: active compounds read low
How it was run: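 Cytotoxicity counter screen: intracellular ATP quantified by CellTiter-Glo luminescence in the same ARE-bla HepG2 plates, after 16 h compound exposure and a 2 h beta-lactamase substrate step.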

[19] = qHTS assay for cell viability of HEK293 cells (AID 743288); conditions: ATP luminescence (CellTiter-Glo), 18 h; max response: active compounds read low; also: % is scaled to controls: 0 for no effect and ±100 for the full control effect; nearly all actives have a fitted effect of over 50% in size
How it was run: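 Luminescent ATP quantitation served as the viability read-out. Cells (parental HEK293, 2,000/well) received compounds after at least 5 h at 37 C and were exposed for 18 h before a 30 min room-temperature reagent step.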

[20] = qHTS assay for cell viability of the p53RE-bla HCT-116 cell line (AID 743292); conditions: p53RE-bla HCT-116 viability, ATP luminescence, 16 h; series mostly up to 95 µM; also: % is scaled to controls: 0 for no effect and ±100 for the full control effect; nearly all actives have a fitted effect of over 55% in size
How it was run: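 ATP-based luminescence, 16 h compound exposure at 37 C, p53RE-bla HCT-116 cells at 4,000/well.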

Sequence of Peroxisome proliferator-activated receptor alpha (Homo sapiens) (Q07869 whole entry, looked up): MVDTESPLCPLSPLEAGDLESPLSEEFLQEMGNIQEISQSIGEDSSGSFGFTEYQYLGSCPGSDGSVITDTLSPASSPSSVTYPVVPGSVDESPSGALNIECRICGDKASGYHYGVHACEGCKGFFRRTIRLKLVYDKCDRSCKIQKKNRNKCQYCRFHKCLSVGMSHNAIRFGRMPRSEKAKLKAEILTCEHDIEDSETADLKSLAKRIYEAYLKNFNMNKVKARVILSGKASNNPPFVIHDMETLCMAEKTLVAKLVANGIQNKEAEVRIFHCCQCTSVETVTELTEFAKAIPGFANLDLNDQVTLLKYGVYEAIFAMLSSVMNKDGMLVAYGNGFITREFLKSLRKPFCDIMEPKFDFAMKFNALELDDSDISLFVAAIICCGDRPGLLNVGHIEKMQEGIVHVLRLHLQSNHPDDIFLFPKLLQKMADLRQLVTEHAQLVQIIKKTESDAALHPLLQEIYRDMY

CC(C)COC(=O)COc1cc(Cl)c(Cl)cc1Cl
inactive: Potency [1] > 92 µM | Potency [2] | Potency [3] | Potency [4] | Potency [5] | outcome [6] | outcome [7] | outcome [8] | Potency [9] | caspase-3 activation [10] 3.66% | outcome [11] | Potency [12] | Potency [13] | Potency [14] | Potency [15] | Potency [16] | max response [17] 9.61% | max response [18] 7.92% | max response [19] 6.88% | Potency [20]

CCOc1ccc2nc(N)sc2c1
inactive: Potency [1] > 92 µM | Potency [2] | Potency [3] | Potency [4] | Potency [5] | outcome [6] | outcome [7] | outcome [8] | Potency [9] | caspase-3 activation [10] 2.81% | outcome [11] | Potency [12] | Potency [13] | Potency [14] | Potency [15] | Potency [16] | max response [17] -0.23% | max response [18] -3.62% | max response [19] -4.83% | Potency [20]

CCCCCCc1ccc(-c2ccc(C#N)cc2)cc1
inactive: Potency [1] > 92 µM | Potency [2] | Potency [3] | Potency [4] | Potency [5] | outcome [6] | outcome [7] | outcome [8] | Potency [9] | caspase-3 activation [10] 0.233% | outcome [11] | Potency [12] | Potency [13] | Potency [14] | Potency [15] | Potency [16] | max response [17] -3.23% | max response [18] -11.9% | max response [19] -6.02% | Potency [20]

COc1ccc(C(=O)Nc2ccccc2)cc1[N+](=O)[O-]
inactive: Potency [1] > 92 µM | Potency [2] | Potency [3] | Potency [4] | Potency [5] | outcome [6] | outcome [7] | outcome [8] | Potency [9] | caspase-3 activation [10] -1.89% | outcome [11] | Potency [12] | Potency [13] | Potency [14] | Potency [15] | Potency [16] | max response [17] -0.106% | max response [18] 0.739% | max response [19] -5.07% | Potency [20]

O=C(O)c1ccc([N+](=O)[O-])cc1
inactive: Potency [1] > 92 µM | Potency [2] | Potency [3] | Potency [4] | Potency [5] | outcome [6] | outcome [7] | outcome [8] | Potency [9] | caspase-3 activation [10] 10.3% | outcome [11] | Potency [12] | Potency [13] | Potency [14] | Potency [15] | Potency [16] | max response [17] -2.26% and 0.632% | max response [18] -7.35% and -20.8% | max response [19] -3.6% and -1.43% | Potency [20]

CCCCCCCCC1CO1 (stereo not given)
inactive: Potency [1] > 92 µM | Potency [2] | Potency [3] | Potency [4] | Potency [5] | outcome [6] | outcome [7] | outcome [8] | Potency [9] | caspase-3 activation [10] 0.315% | outcome [11] | Potency [12] | Potency [13] | Potency [14] | Potency [15] | Potency [16] | max response [17] -3.27% | max response [18] 14.9% | max response [19] 4.27% | Potency [20]

From PubChem BioAssay (NCATS)
